# Test results published in PubChem BioAssay (NCI).
# The panel holds about 83,000 compounds, 20% with a hit somewhere; the sample as a whole holds those more often.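 Assay: single dose, 48 h. Readout: percent growth (0 = no net growth; negative = cell death). Active: <10.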 A number with no mark means an inactive call. Calls of active or inactive are those of the source.
# System: OVCAR-8 ovarian
# Assay: NCI-60 one-dose screen, 48 h (100 = growth as untreated, 0 = no growth, -100 = all killed)
# Details: 10 µM unless noted
row,Compound,growth
1,COc1nc(OC)nc(-c2cc(C(=O)c3ccc(Br)cc3)n3cc(C)cc(C)c23)n1,54.7%
2,CC(=O)OCC(=O)[C@@]1(O)[C@H](C)C[C@H]2[C@@H]3C=C(C)C4=Cc5c(cnn5-c5ccc(F)cc5)C[C@]4(C)[C@H]3[C@@H](O)C[C@@]21C,32.7%
3,Brc1c(-c2ccncc2)nc2n1CCS2,94.6%
4,CC(=O)/C(=C\c1c(-c2ccccc2)[nH]c2ccccc12)S(=O)(=O)c1ccccc1,12.4%
5,COc1ccc(/C=N/c2cc(C(C)(C)C)nn2-c2ccccc2)cc1,97%
6,CCC1(CC)C(OC)NC(Br)=C(C#N)C1(C#N)C(N)=O (centres undefined),106%
7,COc1ccc(CN2C(=O)/C(=C\C(=O)c3ccc(OCCN4CCCC4)cc3)c3ccccc32)cc1,86.5%
8,COc1ccc(/C=C2\SC(=O)N(Cc3cc(=O)oc4ccc(OC)cc34)C2=O)cc1,95.4%
9,c1cc(C2CCCCC2)ccc1OCCCCCCN1CCNCC1,48%
10,COc1cc(/C=C/C(=O)/C=C(/C=C/c2ccc(OC(C)=O)c(OC)c2)OB(F)F)ccc1OC(C)=O,20%
11,Cc1c([C@H](C(Cl)Cl)[C@H](O)[C@H]2C[C@H](C)C(=O)O2)ccc2c1C(=O)[C@H]1[C@H]2C[C@@H](Br)[C@@]23O[C@@H](CO[C@H]2O)CC13C (some centres undefined),5.88% (active)
12,O=C1/C(=N\c2cc(=O)[nH]n2S(=O)(=O)c2ccccc2)Nc2ccccc21,102%
13,N=C(N)c1ccc(-c2ccc(-c3ccc(Cl)cc3)s2)s1,-37% (active)
14,COc1cc([C@@H]2c3cc4c(cc3[C@H](O)[C@H]3COC[C@@H]23)OCO4)cc(OC)c1OC,98.9%
15,O=Nc1c(-c2c(O)[nH]c3cc(Br)ccc23)[nH]c2ccccc12,-17.4% (active)
16,CC(C)(C)C(=O)OCOP(=O)(OCOC(=O)C(C)(C)C)C1CC(O)N(O)C1=O (centres undefined),13.7%
17,CC1(C)CC(=O)C2=C(C1)Oc1nc(N)c(C#N)c(N)c1C2c1ccc(F)cc1 (centres undefined),106%

row,Compound,growth
1,O=C1c2cc([N+](=O)[O-])ccc2-c2cc(Cl)c(NC(=O)C(F)(F)F)cc21,121%
2,COc1ccc(CNCCCN2C(=O)c3ccc4c5c(ccc(c35)C2=O)C(=O)N(CCCNCc2ccc(OC)c(OC)c2OC)C4=O)c(OC)c1OC,-51.1% (active)
3,O=C(Nc1ccccc1)Nc1ccc(Nc2ncnc3sc4c(c23)CCCC4)cc1,107%
4,O=S(=O)(Cc1cccc2c(CS(=O)(=O)c3ccc(Cl)cc3)cccc12)c1ccc(Cl)cc1,71.1%
5,COc1cc(CNC(=O)CCCC/C=C/C(C)C)ccc1OCc1nnc(Nc2ccccc2F)o1,45.2%
6,Nc1nc2c(c3ncncc13)C(c1cccc(C(F)(F)F)c1)Cc1ncncc1-2 (centres undefined),57.6%
7,Cn1cnc2nc[nH]c2c1=S,105%
8,O=C(O)c1ccc(-c2nn(-c3ccc(C(=O)O)cc3)cc2CNc2ccc(Br)cc2)cc1,104%
9,O=C(N/N=C/c1coc2ccccc2c1=O)c1cc2oc(-c3ccccc3)cc2[nH]1,110%
10,CCC(C)C1NC(=O)C(CC(C)C)NC(=O)C(C)NC(=O)C(C(C)C)NC(=O)C(CCCCN)NC(=O)C(CC(C)C)NC(=O)C(C(C)C)NC(=O)[C@H](C)NC(=O)C(C(C)CC)NC(=O)C(CCCN=C(N)N)NC(=O)C(CCCCN)NC(=O)C(CCCN=C(N)N)NC(=O)C(CCCCN)NC(=O)C([C@H](C)CC)NC(=O)C(CCCCN)NC1=O (some centres undefined),11.7%
11,C=CCN(C)C,106%
12,CCC(CCCN1C(=O)c2ccccc2C1=O)Nc1cc(OC)cc2cccnc12 (centres undefined),96.1%
13,O=c1c(N=Nc2nccs2)c(-c2ccccc2)[nH]n1-c1nc(-c2ccccc2)cs1,28.1%
14,Cc1ccc(C(=O)Nc2ccc(CN3CCN(C)CC3)c(C(F)(F)F)c2)cc1C#Cc1cncc2ncccc12,-76.8% (active)
15,CCOC(=O)C1C(=O)C(=O)N(C(C)C)C1C(=O)OCC (centres undefined),91.4%
16,COc1cc2c(cc1OC)C(Cc1cc(OC)c(OC)cc1[N+](=O)[O-])=NCC2,98%
17,COc1ccc2c(c1)/C(=C1/S/C(=N/c3nnc(C)s3)NC1=O)C(=O)N2Cc1ccc(Br)cc1,38%
